Many of the other results were omitted from the sample, so hits are more common in it than they were.
DUX4 inh: blocks DUX4-driven transcriptional activation; 293T-iDUX4 ZSCAN4-Gaussia luciferase reporter, 24 h; active compounds read low; activity change, negative = inhibition, % (test concentration not listed); 37,000 compounds, 0.8% hits;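 active = mean inhibition of at least 10% in the main channel, exceeding the control channel by a set limit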;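 note: 0% = median of neutral control wells and -100% = median of positive control wells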
* marks the source's active call; other numbers are inactive results.

COc1ccc2c3c(n(C)c2c1)[C@H](CO)N(C)CC31CN(C(=O)NC(C)C)C1 was read as DUX4 inh 5.5.
COc1ccc(NC(=O)N[C@H]2CC[C@@H](CC(=O)NC3CCCCC3)O[C@H]2CO)cc1 was read as DUX4 inh -0.8.
Screening CO[C@H]1CN(C)C(=O)c2ccc(NC(=O)Nc3ccc4c(c3)OCO4)cc2OC[C@@H](C)NC[C@H]1C returned DUX4 inh -5.8.
Screening COc1ccc2c3c(n(C)c2c1)[C@H](CO)N(C)CC31CN(C(=O)C2CCC2)C1 returned DUX4 inh 22.5.
C[C@H](CO)N1C[C@H](C)[C@@H](CN(C)S(C)(=O)=O)OCc2ccccc2-c2c(n(C)c3ccccc23)C1=O was read as DUX4 inh 16.8.
Screening CO[C@@H]1CN(C)C(=O)c2cc(NC(=O)C3CC3)ccc2OC[C@H](C)N(C(=O)c2ccncc2)C[C@@H]1C returned DUX4 inh 0.8.
For COc1ccc(NC(=O)N(C)C[C@@H]2OCCCC[C@@H](C)Oc3ccc(NC(=O)CCCN(C)C)cc3C(=O)N([C@H](C)CO)C[C@H]2C)cc1 the results were DUX4 inh -4.4.
For C[C@H](NC(=O)C[C@H]1CC[C@@H]2[C@@H](COc3ccc(NC(=O)C4CCOCC4)cc3C(=O)N2C)O1)c1ccccc1 the results were DUX4 inh -3.7.
`CCCNC(=O)[C@H]1[C@H](CO)[C@H]2Cn3c(cccc3=O)[C@@H]1N2C(=O)C1CC1` gave DUX4 inh -4.3.
`O=C(C1CC1)N1CCCCN2[C@H](C1)[C@H](c1ccc(-c3cccc(F)c3)cc1)[C@@H]2CO` gave DUX4 inh 0.8.
For C[C@@H]1CCCCO[C@@H](CN(C)C(=O)Cc2ccccc2)[C@H](C)CN([C@H](C)CO)C(=O)c2cc(NS(C)(=O)=O)ccc2O1 the results were DUX4 inh -1.1.
O=C(Cc1ccncc1)N1CC[C@@H]2[C@H](CO)Nc3ccc(-c4ccccc4F)cc3[C@@H]21 was read as DUX4 inh -48.0*.
O=C(c1cccc(F)c1)N1CC[C@@H]2[C@H](CO)Nc3ccc(C#CC4CC4)cc3[C@@H]21 was read as DUX4 inh 5.6.
COc1ccccc1C#Cc1ccc2c(c1)[C@@H]1[C@@H](CCN1C(=O)c1ccc(F)cc1)[C@H](CO)N2 was read as DUX4 inh -6.7.
Cc1noc(C)c1S(=O)(=O)Nc1ccc2c(c1)CC(=O)N([C@H](C)CO)C[C@H](C)[C@H](CN(C)C(=O)Nc1cccc3ccccc13)O2 was read as DUX4 inh -1.3.
O=C(c1cccc(F)c1)N1CCCCN2[C@H](CO)[C@@H](c3ccc(-c4ccccc4)cc3)[C@H]2C1 was read as DUX4 inh 3.2.
`CCCC#Cc1ccc([C@@H]2[C@H](CO)N3CCCCN(S(=O)(=O)Cc4ccccc4)C[C@@H]23)cc1` gave DUX4 inh -8.6.
COc1ccc2c3c(n(C)c2c1)[C@@H](CO)N(CC1CC1)CC31CCN(C(=O)CC2CC2)CC1 was read as DUX4 inh -1.9.
Screening CN1c2ccc(-c3cccc(F)c3)cc2[C@H]2[C@H](CCN2C(=O)C2CCC2)[C@H]1CO returned DUX4 inh -7.0.
CCCNC(=O)[C@H]1[C@H](CO)[C@H]2Cn3c(ccc(/C=C/c4ccccc4)c3=O)[C@H]2N1CCC was read as DUX4 inh -9.0.
For O=C(CN1CCOCC1)N1CCCCN2[C@H](C1)[C@@H](c1ccc(/C=C/c3ccccc3)cc1)[C@@H]2CO the results were DUX4 inh -6.7.
`CCCC#Cc1ccc([C@H]2[C@H]3CN(C(=O)Nc4ccccc4)CC(=O)N3[C@H]2CO)cc1` gave DUX4 inh 12.6.
For CN1c2ccc(-c3ccc(F)cc3)cc2[C@@H]2[C@@H](CCN2C(=O)Cc2cccnc2)[C@H]1CO the results were DUX4 inh -6.9.
For COc1ccc(NC(=O)N(C)C[C@H]2OCc3cnnn3CCCC(=O)N([C@H](C)CO)C[C@H]2C)cc1 the results were DUX4 inh 3.9.
`CN(C[C@H]1N[C@@H](CO)[C@H]1c1ccc(-c2cccc(F)c2)cc1)S(C)(=O)=O` gave DUX4 inh 3.5.
For CO[C@H](CN(C)S(=O)(=O)c1cn(C)cn1)[C@@H](C)CN(C(=O)Nc1ccc(F)cc1)[C@H](C)CO the results were DUX4 inh 3.1.
`C[C@H]1CN([C@@H](C)CO)C(=O)c2c(c3ccccc3n2C)-c2ccccc2CO[C@@H]1CN(C)C(=O)[C@@H]1CCCN1C` gave DUX4 inh 11.9.
`Cc1ccccc1S(=O)(=O)N1C[C@@H]2N[C@H](C1)C2c1ccc(/C=C/c2ccccc2)cc1` (stereo partly drawn) gave DUX4 inh -37.2*.
`CC(C)CC#Cc1ccc([C@H]2[C@@H](CO)N3CCCCN(S(=O)(=O)Cc4ccccc4)C[C@H]23)cc1` gave DUX4 inh -14.2*.
For CS(=O)(=O)N1[C@H](C#N)[C@@H](c2ccc(/C=C/c3ccccc3)cc2)[C@H]1CO the results were DUX4 inh 4.1.
C[C@H](CO)N1C[C@H](C)[C@@H](CN(C)S(C)(=O)=O)Oc2c(NC(=O)C3CCCCC3)cccc2C1=O was read as DUX4 inh 5.1.
Screening O=C(CN1CCOCC1)N1CCCCN2[C@H](CO)[C@@H](c3ccc(C#Cc4ccccc4F)cc3)[C@@H]2C1 returned DUX4 inh -35.9*.
`COC(=O)C[C@@H]1C[C@@H]2c3cc(NC(=O)C4CCOCC4)ccc3O[C@@H]2[C@H](CO)O1` gave DUX4 inh 5.1.
Screening COc1ccc2c3c(n(C)c2c1)[C@@H](CO)N(CC1CC1)CC31CN(C(=O)c2ccc(F)cc2)C1 returned DUX4 inh -26.0*.
O=C(c1ccncc1)N1CC2(C1)[C@@H](c1ccccc1)[C@@H](CO)N2CC1CCCC1 was read as DUX4 inh -28.1*.
Screening CN(C)C(=O)C[C@H]1CC[C@H]2[C@H](COc3ccc(NS(=O)(=O)c4cccc(F)c4)cc3C(=O)N2C)O1 returned DUX4 inh 1.5.
`O=S(=O)(c1cccs1)N1CCCCN2[C@H](CO)[C@@H](c3ccc(/C=C/c4ccccc4)cc3)[C@@H]2C1` gave DUX4 inh 3.4.
For Cc1noc(C)c1S(=O)(=O)Nc1ccc2c(c1)CC(=O)N([C@@H](C)CO)C[C@@H](C)[C@@H](CN(C)C(=O)Nc1cccc3ccccc13)O2 the results were DUX4 inh -3.3.
For COc1ccc(C#Cc2ccc([C@@H]3[C@@H](CO)N4CCCCN(S(=O)(=O)c5ccccc5)C[C@H]34)cc2)cc1 the results were DUX4 inh -5.1.
Screening O=S(=O)(c1ccccc1)N1CCCCN2[C@H](CO)[C@H](c3ccc(C#CC4CCCC4)cc3)[C@H]2C1 returned DUX4 inh -19.4*.
C[C@H](CO)N1C[C@H](C)[C@H](CN(C)S(=O)(=O)c2cccc(F)c2)OCc2ccccc2-c2ccccc2C1=O was read as DUX4 inh -20.8*.
O=S(=O)(c1ccccc1F)N1[C@@H]2CNC[C@H]1C2c1ccc(-c2ccncc2)cc1 (stereo partly drawn) was read as DUX4 inh -2.0.
Screening C[C@@H]1CN([C@H](C)CO)C(=O)c2c(c3ccccc3n2C)-c2ccccc2CO[C@@H]1CN(C)Cc1ccc(C(F)(F)F)cc1 returned DUX4 inh -43.0*.

Screening data from PubChem BioAssay.
